In PubChem BioAssay (NCATS):
Records with an inconclusive call do not appear. Activity calls are given as the source filed them. Unless noted, calls follow the shape of the dose curve; as a rule, active = well fitted curve in the direction sought with a large enough effect; inconclusive = small, poorly fitted or top-dose-only effect, or another doubt; inactive = no such curve, though single readings can be large; an effect the other way counts as inactive or inconclusive.

Key:
[1] = AP1 Signaling Pathway (AID 357; active = well fitted curve in either direction with a large enough effect, not every such curve was filed as active;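 also: ME-180 reporter cells stimulated with EGF at its EC50 level; % is scaled to controls: 0 for no effect and ±100 for the full control effect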); details: ME-180 AP-1-bla reporter, EGF-induced, beta-lactamase ratio, 5 h; at 7.69 µM (top of the series) unless noted
Outline: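 In this screen, ME-180 cells in Opti-MEM with 0.5% dialyzed FBS received EC50 EGF and compound titrations for 5 h. AP-1 reporter beta-lactamase was detected via CCF4 ratio, giving AC50 for positive and negative modulators.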

[2] = NFAT Signaling Pathway (AID 444; active = well fitted curve in either direction with a large enough effect, not every such curve was filed as active;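 also: carbachol stimulus at about its EC50 of 1 µM final; % is scaled to controls: 0 for no effect and ±100 for the full control effect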); details: Jurkat NFAT-bla M1, carbachol, beta-lactamase ratio, 5 h; at 7.69 µM (top of the series) unless noted
Outline: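 Read-out: CCF4 FRET ratio (460 nm/530 nm) after 1 h RT dye loading, used for %activity and AC50 from titration series. Cells: Jurkat NFAT-β-lactamase/M1 line, treated with compound plus 1 uM carbachol for 5 h, 37 °C.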

[3] = Stat Signaling Pathway (AID 446; active = well fitted curve in either direction with a large enough effect, not every such curve was filed as active;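 also: ME-180 cervical cancer cells given 40 pM IL-6 alongside compound; SIE-controlled beta-lactamase reporter measured as 460/530 nm FRET emission ratio; % is scaled to controls: 0 for no effect and ±100 for the full control effect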); details: ME-180 (cervical carcinoma) SIE beta-lactamase reporter, IL-6 stimulated, 5 h; at 7.69 µM (top of the series) unless noted
Outline: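 FRET read-out (405 nm excitation, 460/530 nm emission) of a beta-lactamase reporter under a STAT-inducible element in ME-180 cervical carcinoma cells. Cells with compound receive 40 pM IL-6 for 5 h. Values are normalised to AC90 stimulation and AC90 JAK-inhibitor controls.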

[4] = target: Glucocorticoid receptor (Homo sapiens) (UniProt P04150); assay: GR-GFP Redistribution (AID 450;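 active = compounds whose dose series gives a full or clear partial fitted curve of increased nuclear translocation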; also: potency is read from the fitted curve at half-maximal effect); details: U2OS GR-GFP nuclear translocation, laser cytometry, 2 h
Sequence of Glucocorticoid receptor (Homo sapiens) (P04150 whole entry, looked up): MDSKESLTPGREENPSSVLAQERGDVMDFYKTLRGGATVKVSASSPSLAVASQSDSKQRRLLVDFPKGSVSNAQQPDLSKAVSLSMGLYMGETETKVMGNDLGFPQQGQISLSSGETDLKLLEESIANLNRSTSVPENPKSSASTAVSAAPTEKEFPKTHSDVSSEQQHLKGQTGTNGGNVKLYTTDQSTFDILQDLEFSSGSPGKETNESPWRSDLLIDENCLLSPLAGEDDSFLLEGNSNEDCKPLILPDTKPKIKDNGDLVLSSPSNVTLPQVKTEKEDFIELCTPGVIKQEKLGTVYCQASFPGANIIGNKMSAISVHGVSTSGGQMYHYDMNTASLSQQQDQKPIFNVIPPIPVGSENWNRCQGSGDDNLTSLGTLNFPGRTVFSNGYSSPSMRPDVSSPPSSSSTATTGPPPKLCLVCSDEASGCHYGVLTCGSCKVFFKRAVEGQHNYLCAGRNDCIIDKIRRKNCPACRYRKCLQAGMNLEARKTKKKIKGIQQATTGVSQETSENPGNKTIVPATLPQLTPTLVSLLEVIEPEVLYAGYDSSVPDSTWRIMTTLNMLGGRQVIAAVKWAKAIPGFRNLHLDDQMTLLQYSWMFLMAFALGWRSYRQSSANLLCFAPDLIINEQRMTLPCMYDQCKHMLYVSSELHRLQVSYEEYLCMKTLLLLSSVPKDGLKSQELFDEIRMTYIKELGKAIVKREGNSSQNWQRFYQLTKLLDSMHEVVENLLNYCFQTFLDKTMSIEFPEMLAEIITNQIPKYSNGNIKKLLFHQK

[5] = target: Mitogen-activated protein kinase 10 (Mus musculus) (UniProt Q61831); assay: JNK3 AlphaScreen Assay (AID 530; active = well fitted curve in either direction with a large enough effect, not every such curve was filed as active;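 also: kinase came from lysate of stimulated human HepG2 cells; signal reports phosphorylation of biotinylated GST-cJun 1-79 at Ser73 with 10 µM ATP; % is scaled to controls: 0 for no effect and ±100 for the full control effect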)
Outline: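 qHTS titrations with 15 min compound pre-incubation before adding ATP (10 uM final). Read-out: AlphaScreen of Ser73-phosphorylated biotin-GST-cJun using HepG2 lysate JNK3 activated by IL-1β and TNFα.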

[6] = target: Guanine nucleotide-binding protein G(i) subunit alpha-1 (Homo sapiens) (UniProt P63096); assay: qHTS Assay for Inhibitors of RGS12 GoLoco Motif Activity (Green Fluorophore) (AID 879);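 also: 0% = labeled peptide with Gαi1 and full inhibition = labeled peptide alone without protein; negative values mean loss of peptide binding seen as reduced polarization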
Outline: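 A drop in FITC polarization marked displacement of the FITC-tagged RGS12 GoLoco peptide (10 nM) from Gαi1 (50 nM). Compounds were incubated 10 min at room temperature in Tris pH 7.5 buffer containing 150 mM NaCl, 0.1 mM GDP and 0.05% NP40; unlabeled peptide titration served as control.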

[7] = target: Cytochrome P450 2C9 (Homo sapiens) (UniProt P11712); assay: qHTS Assay for Inhibitors and Substrates of Cytochrome P450 2C9 (AID 883); also: potency is read from the fitted curve at half-maximal effect; nearly all actives have a fitted effect of over 60% in size
Outline: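 Luminescent read-out of deoxyluciferin hydroxylation, normalized to 57uM sulphaphenazole (AC100). Reaction: 10nM enzyme, 100uM Luciferin-H (equal to KM), 25mM KPO4, 10 min compound preincubation, then 60 min with NADPH regeneration, both at 37C.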

[8] = target: Cytochrome P450 3A4 (Homo sapiens) (UniProt P08684); assay: qHTS Assay for Activators of Cytochrome P450 3A4 (AID 885); also: nearly all actives have a fitted effect of over 65% in size
Sequence of Cytochrome P450 3A4 (Homo sapiens) (P08684 whole entry, looked up): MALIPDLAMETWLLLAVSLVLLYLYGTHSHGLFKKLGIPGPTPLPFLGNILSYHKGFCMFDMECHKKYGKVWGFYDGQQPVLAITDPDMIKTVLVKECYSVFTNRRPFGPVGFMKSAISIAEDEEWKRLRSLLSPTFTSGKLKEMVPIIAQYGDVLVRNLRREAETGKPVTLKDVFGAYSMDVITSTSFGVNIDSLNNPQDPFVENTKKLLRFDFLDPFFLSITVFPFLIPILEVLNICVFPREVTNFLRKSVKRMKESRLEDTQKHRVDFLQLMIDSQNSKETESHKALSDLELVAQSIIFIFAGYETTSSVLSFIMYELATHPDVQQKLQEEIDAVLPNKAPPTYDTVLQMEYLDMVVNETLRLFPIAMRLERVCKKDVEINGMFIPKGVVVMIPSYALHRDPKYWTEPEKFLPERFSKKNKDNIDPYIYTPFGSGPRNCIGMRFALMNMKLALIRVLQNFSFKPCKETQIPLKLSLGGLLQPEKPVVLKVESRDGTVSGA
Outline: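 Luminescent readout of luciferin formed from 25 uM Luciferin-PPXE (KM level) by 20 nM CYP3A4 in 200 mM KPO4, with 60 min NADPH-driven reaction at room temperature after 10 min compound exposure. Ketoconazole (57 uM) defined 100% inhibition.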

[9] = qHTS Assay for Identification of Small Molecule Antagonists for NFkB Signaling Pathway (AID 895; active = well fitted inhibition curve with a large enough effect in the signal ratio, with a control signal flat, not every such curve was filed as active; the % refers to the signal ratio; also: potency is read from the fitted curve at half-maximal effect)
Outline: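 Beta-lactamase reporter read-out (460 and 530 nm emission ratio, 405 nm excitation, 2 hrs substrate loading RT) after 5 hr stimulation with 10 pM TNF alpha in compound-treated NFkB-bla ME-180 cells in low-serum medium.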

[10] = qHTS Assay for Identification of Small Molecule Agonists for Thrombopoietin (TPO) Signaling Pathway (AID 917); also: % is scaled to controls: 0 for no effect and ±100 for the full control effect
Outline: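 Cell-based luciferase reporter screen. Mouse Ba/F3 line stably expressing human TPO receptor; IL-3 removed overnight before plating. Co-treatment with compound and EC50 TPO (26 pM), 24 hrs at 37 C, then luminescence.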

[11] = target: Muscarinic acetylcholine receptor M1 (Rattus norvegicus) (UniProt P08482); assay: qHTS Assay for Antagonists of Acetylcholine Muscarinic M1 Receptor: Kinetic Measurement of Intracellular Calcium Response (AID 943);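 also: Fluo-4 calcium signal as peak divided by basal fluorescence over 4 min; nearly all actives have a fitted effect of over 75% in size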
Sequence of Muscarinic acetylcholine receptor M1 (Rattus norvegicus) (P08482 whole entry, looked up): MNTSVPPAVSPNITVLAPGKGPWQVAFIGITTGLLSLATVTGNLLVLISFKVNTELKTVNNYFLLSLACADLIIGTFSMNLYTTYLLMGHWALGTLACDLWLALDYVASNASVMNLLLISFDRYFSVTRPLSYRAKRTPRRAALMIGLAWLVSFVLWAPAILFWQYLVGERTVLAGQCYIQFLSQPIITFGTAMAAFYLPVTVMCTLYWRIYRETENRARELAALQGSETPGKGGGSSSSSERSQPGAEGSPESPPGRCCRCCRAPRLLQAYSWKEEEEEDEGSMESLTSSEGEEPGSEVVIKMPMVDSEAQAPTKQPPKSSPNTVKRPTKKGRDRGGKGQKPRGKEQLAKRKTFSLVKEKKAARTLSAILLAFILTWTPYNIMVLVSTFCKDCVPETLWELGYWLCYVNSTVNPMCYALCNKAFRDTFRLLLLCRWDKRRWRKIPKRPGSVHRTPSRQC
Outline: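 Antagonism is measured as inhibition of the carbachol-evoked calcium rise in CHO cells transfected with rat M1. Cells are dye-loaded, exposed to compound for 10 min, then stimulated with 100 nM carbachol (EC80).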

[12] = target: Muscarinic acetylcholine receptor M1 (Rattus norvegicus) (UniProt P08482); assay: qHTS Assay for Antagonists of Acetylcholine Muscarinic M1 Receptor: Measurement of IP-One Response (AID 944); also: nearly all actives have a fitted effect of over 75% in size
Outline: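 Antagonist mode with rat M1 receptor transfected into CHO cells. Compound is added first for 10 min, carbachol at its EC80 follows for 30 min, and lysis reagents then allow TR-FRET detection of accumulated IP1.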

[13] = target: Pyruvate kinase (Leishmania mexicana) (UniProt Q27686); assay: qHTS Validation Assay for Inhibitors of Leishmania Mexicana Pyruvate Kinase (AID 945);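 also: 0% = DMSO only neutral control wells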
Outline: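 Luminescent ATP detection (PKLight) after a 1 h room-temperature reaction of 0.2 nM LmPYK E451W mutant with 0.5 mM PEP and 0.1 mM ADP at pH 7.2. Activity is normalized to DMSO-only control wells.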

[14] = target: Pyruvate kinase PKM (Homo sapiens) (UniProt P14618); assay: qHTS Assay for Activators of Human Muscle Pyruvate Kinase (AID 954; active = well fitted curve in the direction sought with a large enough effect, not every such curve was filed as active;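 also: 0% = uninhibited enzyme and -100% = no enzyme or full thiadiazolimine inhibition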)
Sequence of Pyruvate kinase PKM (Homo sapiens) (P14618 whole entry, looked up): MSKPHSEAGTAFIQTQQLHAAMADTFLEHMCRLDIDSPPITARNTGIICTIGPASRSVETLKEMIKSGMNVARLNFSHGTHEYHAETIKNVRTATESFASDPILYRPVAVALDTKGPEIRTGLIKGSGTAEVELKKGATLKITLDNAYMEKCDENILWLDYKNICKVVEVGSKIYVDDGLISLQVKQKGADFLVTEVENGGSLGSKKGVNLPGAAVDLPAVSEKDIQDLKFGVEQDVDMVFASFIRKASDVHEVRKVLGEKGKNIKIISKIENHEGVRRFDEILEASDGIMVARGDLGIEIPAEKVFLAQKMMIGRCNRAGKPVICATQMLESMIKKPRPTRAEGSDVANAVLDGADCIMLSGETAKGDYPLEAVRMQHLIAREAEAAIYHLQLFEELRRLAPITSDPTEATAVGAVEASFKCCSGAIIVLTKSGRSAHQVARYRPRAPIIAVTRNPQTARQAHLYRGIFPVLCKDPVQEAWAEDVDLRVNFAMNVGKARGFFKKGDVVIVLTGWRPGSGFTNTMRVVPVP
Outline: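 ATP production by PKM2 detected via luciferase luminescence after 1 h room-temperature reaction (0.1 nM enzyme, PEP at Km 0.5 mM, ADP 0.1 mM, pH 7.2 imidazole buffer). Inhibition scaled to no-enzyme control; activation referenced to 0.3 nM enzyme wells.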

[15] = target: Alpha-galactosidase A (Homo sapiens) (UniProt P06280); assay: Counterscreen for Glucocerebrosidase Inhibitors: qHTS Assay for Human alpha-Galactosidase at pH 4.5 (AID 992); also: 0% is about no effect
Sequence of Alpha-galactosidase A (Homo sapiens) (P06280 whole entry, looked up): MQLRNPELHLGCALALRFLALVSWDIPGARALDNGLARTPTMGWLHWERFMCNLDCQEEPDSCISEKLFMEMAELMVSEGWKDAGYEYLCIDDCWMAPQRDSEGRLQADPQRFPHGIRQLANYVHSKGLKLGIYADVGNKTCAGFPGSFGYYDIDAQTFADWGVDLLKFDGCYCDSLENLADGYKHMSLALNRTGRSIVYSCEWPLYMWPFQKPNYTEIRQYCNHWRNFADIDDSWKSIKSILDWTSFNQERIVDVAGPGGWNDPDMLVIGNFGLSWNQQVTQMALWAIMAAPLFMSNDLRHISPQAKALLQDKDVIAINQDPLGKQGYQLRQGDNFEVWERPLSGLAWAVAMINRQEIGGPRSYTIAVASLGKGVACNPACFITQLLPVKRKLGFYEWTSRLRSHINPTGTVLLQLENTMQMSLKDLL
Outline: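 Fluorogenic 1536-well qHTS at pH 4.5 (citrate, Tween-20): 2 nM enzyme, 80 uM 4-MU-alpha-galactoside, 20 min room temperature, NaOH/glycine stop. Titration 0.7 nM to 77 uM, data normalized to no-enzyme and full-activity controls, Hill-fitted AC50.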

[16] = target: alpha-glucosidase (Oryza sativa, rice) (UniProt Q653V4); assay: Counterscreen for Glucocerebrosidase Inhibitors: qHTS Assay for Rice alpha-Glucosidase at pH 5.0 (AID 997);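 also: 0% = full activity with enzyme and -100% = basal without enzyme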
Outline: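 Endpoint fluorogenic assay at pH 5.0: compounds (0.7 nM to 77 uM) titrated against 4 nM rice enzyme and 400 uM 4-MU-alpha-glucoside for 20 min at room temperature; NaOH/glycine stop, read ex 365/em 440 nm, Hill-fitted AC50.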

[17] = Validation of Assay for Modulators of Lamin A Splicing (AID 1459; active = well fitted curve in the direction sought with a large enough effect in the signal ratio; the % refers to the signal ratio;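 also: cells exposed to compound for two days before reading; 0% is about no effect; ratio rise marks activators and ratio drop marks inhibitors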)
Outline: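 HeLa S3 lamin A-EGFP/DsRed2 stable clone, 600 cells/well, Opti-MEM 2% FBS; compounds by pin tool; 48 hrs, 37 °C/5% CO2; Acumen 488 nm scan, objects 10-100 um; GFP/RFP intensity ratio.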

[18] = target: DNA repair nuclease/redox regulator APEX1 (Homo sapiens) (UniProt P27695); assay: qHTS Validation Assay for Inhibitors of the Human Apurinic/apyrimidinic Endonuclease 1 (APE1) (AID 1705)
Sequence of DNA repair nuclease/redox regulator APEX1 (Homo sapiens) (P27695 whole entry, looked up): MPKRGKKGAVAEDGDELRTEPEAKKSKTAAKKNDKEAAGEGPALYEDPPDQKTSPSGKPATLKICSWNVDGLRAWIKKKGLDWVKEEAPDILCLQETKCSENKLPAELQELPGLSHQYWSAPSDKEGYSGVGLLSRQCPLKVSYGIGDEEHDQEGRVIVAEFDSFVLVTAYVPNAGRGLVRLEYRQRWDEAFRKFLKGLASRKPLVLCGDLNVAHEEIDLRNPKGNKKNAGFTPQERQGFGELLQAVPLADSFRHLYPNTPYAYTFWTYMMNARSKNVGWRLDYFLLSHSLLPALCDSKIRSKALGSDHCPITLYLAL
Outline: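 qHTS, 1536-well. APE1 + cpd 15 min RT → 50 nM TAMRA/BHQ-2 THF-abasic dsDNA substrate → kinetic fluorescence, 3 reads/60 s; delta(read3−read1) = reaction progress. No-enzyme buffer = negative control.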

[19] = Counterscreen for APE1 Inhibitors: Fluorescent Dye Displacement Validation Assay (AID 1707);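 also: plate controls were ThO with dsDNA and no compound for no effect and ThO without dsDNA for full effect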
Outline: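 Counterscreen flags promiscuous DNA binders: compounds displacing ThO from duplex DNA (abasic THF site, 50 nM) reduce 540 nm emission (480 nm excitation). ThO 250 nM final; Tris-HCl pH 7.5 with NaCl, MgCl2 and Tween-20.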

[20] = qHTS for differential inhibitors of proliferation of Plasmodium falciparum line 7G8 (AID 1815);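 also: potency is read from the fitted curve at half-maximal effect; parasite growth measured after three days of incubation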
[21] = qHTS for differential inhibitors of proliferation of Plasmodium falciparum line GB4 (AID 1816); details: Potency: Plasmodium falciparum GB4 proliferation inhibition;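 also: potency is read from the fitted curve at half-maximal effect; parasite growth measured after 72 h incubation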
[22] = qHTS for differential inhibitors of proliferation of Plasmodium falciparum line 3D7 (AID 1876); also: potency is read from the fitted curve at half-maximal effect
[23] = qHTS for differential inhibitors of proliferation of Plasmodium falciparum line D10 (AID 1877);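 also: potency is read from the fitted curve at half-maximal effect; parasites grown with compound for 72 h before DNA staining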
[24] = qHTS for differential inhibitors of proliferation of Plasmodium falciparum line Dd2 (AID 1882); details: Potency: Plasmodium falciparum Dd2 proliferation inhibition; also: potency is read from the fitted curve at half-maximal effect; nearly all actives have a fitted effect of over 65% in size
Outline: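 SYBR Green DNA fluorescence (ex 485, em 535 nm) after overnight lysis quantifies parasite growth; compound exposure lasted 72 h at 37 C on infected red cells at 2.5% hematocrit, 0.3% parasitemia (final). Artemisinin 0.29 uM and vehicle wells define normalization.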

[25] = qHTS for differential inhibitors of proliferation of Plasmodium falciparum line W2 (AID 1883); details: Potency: Plasmodium falciparum W2 proliferation inhibition;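 also: potency is read from the fitted curve at half-maximal effect; parasites grown with compound for 72 h before lysis and staining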
[26] = qHTS for differential inhibitors of proliferation of Plasmodium falciparum line HB3 (AID 1886); details: Potency: Plasmodium falciparum HB3 proliferation inhibition;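 also: potency is read from the fitted curve at half-maximal effect; parasites grown with compound for 72 h before SYBR Green readout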
[27] = target: Ferritin light chain (Equus caballus) (UniProt P02791); assay: qHTS Validation Assay for Identification of Novel General Anesthetics (AID 2323); also: % is scaled to controls: 0 for no effect and ±100 for the full control effect
Sequence of Ferritin light chain (Equus caballus) (P02791 2-175 limits assumed): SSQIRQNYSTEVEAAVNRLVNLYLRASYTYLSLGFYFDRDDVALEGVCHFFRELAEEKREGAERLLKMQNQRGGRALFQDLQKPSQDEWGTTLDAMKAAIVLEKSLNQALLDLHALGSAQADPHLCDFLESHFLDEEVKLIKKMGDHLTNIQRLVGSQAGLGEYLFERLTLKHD
Outline: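 Fluorescence at 535 nm (excitation 380 nm) reported loss of 1-AMA binding to horse-spleen apoferritin (10 uM) in PBS with 50% saturated 1-aminoanthracene, after 10 min room-temperature incubation with compound; values from Hill fits of normalized response.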

[28] = target: ATP-dependent DNA helicase Q1 (Homo sapiens) (UniProt P46063); assay: qHTS Validation Assay for Inhibitors of RecQ-Like Dna Helicase 1 (RECQ1) (AID 2353);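 also: plate controls were DMSO vehicle for no effect and enzyme-free control for full effect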
Sequence of ATP-dependent DNA helicase Q1 (Homo sapiens) (P46063 whole entry, looked up): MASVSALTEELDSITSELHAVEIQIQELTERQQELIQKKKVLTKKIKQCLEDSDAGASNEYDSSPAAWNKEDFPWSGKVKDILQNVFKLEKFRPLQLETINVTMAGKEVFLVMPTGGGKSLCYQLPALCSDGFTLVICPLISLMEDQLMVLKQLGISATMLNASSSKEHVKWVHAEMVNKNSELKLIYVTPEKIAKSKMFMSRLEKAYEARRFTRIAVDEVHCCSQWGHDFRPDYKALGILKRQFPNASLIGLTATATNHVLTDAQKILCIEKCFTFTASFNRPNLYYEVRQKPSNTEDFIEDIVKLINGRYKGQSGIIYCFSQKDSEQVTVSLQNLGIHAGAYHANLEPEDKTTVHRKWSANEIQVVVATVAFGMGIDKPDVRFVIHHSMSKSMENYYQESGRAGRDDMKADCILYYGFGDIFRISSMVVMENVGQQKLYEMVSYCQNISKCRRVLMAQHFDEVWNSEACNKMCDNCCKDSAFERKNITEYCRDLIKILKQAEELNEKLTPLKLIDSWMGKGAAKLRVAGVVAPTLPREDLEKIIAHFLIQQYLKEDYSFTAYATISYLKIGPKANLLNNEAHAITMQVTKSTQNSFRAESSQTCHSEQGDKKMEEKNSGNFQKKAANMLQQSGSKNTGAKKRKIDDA
Outline: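 RECQ1T1 50 nM; forked duplex (20 bp + 30-nt ss tails) 200 nM, ATP 2 mM final; pH 8.0, 2 mM MgCl2, 2.5 ug/ml poly(dI-dC); 15 min compound preincubation; discontinuous kinetic read over 2 h at RT.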

[29] = Validation screen for small molecules that induce DNA re-replication in MCF 10A normal breast cells (AID 463097); also: 0% is about no effect; nearly all actives have a fitted effect of over 60% in size
Outline: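 Image-based qHTS: normal breast cells are incubated with compound for 48 hr, stained with Hoechst, and scanned for total nuclear fluorescence. Compounds raising the fraction of nuclei with elevated DNA content count as re-replication inducers.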

[30] = Quantitative high throughput screen for delayed death inhibitors of the malarial parasite plastid, 96 hour incubation (AID 488745); also: potency is read from the fitted curve at half-maximal effect; nearly all actives have a fitted effect of over 70% in size
Outline: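 Readout is firefly luciferase luminescence from an integrated reporter in P. falciparum; lower signal marks inhibited growth. Cultures at 2% hematocrit and 0.1% parasitemia were treated with compound across two generations (96 h, 37 C, 5% CO2).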

[31] = Quantitative high throughput screen for delayed death inhibitors of the malarial parasite plastid, 48 hour incubation (AID 488752); also: potency is read from the fitted curve at half-maximal effect; nearly all actives have a fitted effect of over 65% in size
Outline: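 First, compound was pinned into RPMI 1640 medium containing 0.5% Albumax. Next, reporter-parasite-infected erythrocytes were added to 2% hematocrit and 0.1% parasitemia. After 48 h at 37 C under 5% CO2, luciferase detection reagent was added and luminescence read.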

[32] = target: M-phase phosphoprotein 8 (Homo sapiens) (UniProt Q99549); assay: qHTS Validation Assay for Inhibitors for MPP8 Chromodomain Interactions with Methylated Histone Tails (AID 488949); also: potency is read from the fitted curve at half-maximal effect; nearly all actives have a fitted effect of over 55% in size
Sequence of M-phase phosphoprotein 8 (Homo sapiens) (Q99549 whole entry, looked up): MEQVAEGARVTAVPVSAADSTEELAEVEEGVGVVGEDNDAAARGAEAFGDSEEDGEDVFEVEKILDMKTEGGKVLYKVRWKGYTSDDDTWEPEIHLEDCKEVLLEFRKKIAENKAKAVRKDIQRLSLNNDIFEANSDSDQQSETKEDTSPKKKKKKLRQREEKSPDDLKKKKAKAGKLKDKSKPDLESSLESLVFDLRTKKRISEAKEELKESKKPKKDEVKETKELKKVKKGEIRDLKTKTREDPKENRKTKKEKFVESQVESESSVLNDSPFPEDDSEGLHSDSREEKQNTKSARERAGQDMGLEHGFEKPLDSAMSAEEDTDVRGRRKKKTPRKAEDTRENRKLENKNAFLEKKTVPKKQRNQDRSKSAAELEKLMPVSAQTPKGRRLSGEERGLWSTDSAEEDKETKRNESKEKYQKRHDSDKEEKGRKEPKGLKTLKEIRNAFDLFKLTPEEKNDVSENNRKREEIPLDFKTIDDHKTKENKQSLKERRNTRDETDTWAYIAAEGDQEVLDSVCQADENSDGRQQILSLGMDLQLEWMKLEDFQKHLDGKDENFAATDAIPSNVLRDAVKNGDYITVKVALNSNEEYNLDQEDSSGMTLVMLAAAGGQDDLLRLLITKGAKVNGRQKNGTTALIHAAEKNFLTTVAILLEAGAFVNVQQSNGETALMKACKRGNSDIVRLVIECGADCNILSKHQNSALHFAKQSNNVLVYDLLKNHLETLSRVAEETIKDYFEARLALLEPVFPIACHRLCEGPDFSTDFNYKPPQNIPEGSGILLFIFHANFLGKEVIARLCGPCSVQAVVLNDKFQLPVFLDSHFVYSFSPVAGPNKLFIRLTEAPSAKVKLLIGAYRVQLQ
Outline: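 50 nM MPP8 + 50 nM b-H3K9me3 peptide, PBS pH 7.4/0.01% Tween-20, 30 min RT; + cpd 30 min RT; + AlphaScreen donor/Ni-chelate acceptor beads 10 ug/mL final, 30 min dark; luminescence read.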

[33] = target: Thyrotropin-releasing hormone receptor (Homo sapiens) (UniProt P34981); assay: qHTS for Small Molecule Agonists and Allosteric Enhancers of Human TRH Receptor: Validation Screen for Agonists (AID 493127;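 active = calcium activation more than 3 SD above the typical response in the agonist read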;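 also: intracellular calcium rise by fluo-8 fluorescence before TRH EC20 addition; 0% is about no effect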); details: TRH receptor agonist cell assay; at 2 µM; active compounds read high
Outline: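 Compounds are added by online pintool to dye-loaded TRHR cells while fluorescence is recorded every second. A rise in calcium signal during the agonist read marks activation; a later 10 nM TRH addition (EC20) serves the separate enhancer mode.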

[34] = target: Galactokinase (Homo sapiens) (UniProt P51570); assay: qHTS Validation Assay for Inhibitors of Human Galactokinase (GALK) (AID 493189); also: 0% is about no effect
Outline: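 5 nM GALK / 100 uM galactose / 35 uM ATP, 20 mM HEPES pH8.0, 5 mM MgCl2, 60 mM NaCl, 1 mM DTT, 0.01% BSA (final). RT 1 h; Kinase-Glo Plus luminescence.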

[35] = Validation screen for small molecules that induce DNA re-replication in SW480 colon adenocarcinoma cells (AID 504364); also: 0% is about no effect
Outline: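 Image-based qHTS: compounds were incubated with SW480 cells for 48 hr, nuclei stained with Hoechst, and per-nucleus fluorescence intensity scanned to flag cells with excess DNA content.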

COC(=O)c1c(-c2cc(OC)c(OC)c(OC)c2)c2ccc(OCc3ccccn3)cc2c(=O)n1-c1ccc(N)cc1
active: Potency [7] 3.98 µM | Potency [9] 3.16 µM | Potency [20] 0.891 µM | Potency [21] 2.82 µM | Potency [22] 3.98 µM | Potency [23] 7.08 µM | Potency [24] 2 µM | Potency [25] 2.24 µM | Potency [26] 2.82 µM | Potency [30] 7.38 µM | Potency [31] 9.28 µM | Potency [32] 28.2 µM
inactive: activity change, negative = inhibition [1] -16.9% [at 38 µM] | activity change, negative = inhibition [2] 10.6% [at 38 µM] | activity, negative = inhibition [3] -8.64% [at 38 µM] | Potency [4] > 46 µM | outcome [5] | outcome [6] | Potency [8] | outcome [10] | Potency [11] | Potency [12] | Potency [13] | outcome [14] | outcome [15] | outcome [16] | outcome [17] | Potency [18] | Potency [19] | outcome [27] | Potency [28] | outcome [29] | activation [33] -4% | outcome [34] | outcome [35]
